# Hits are enriched below; roughly 2.4% of the tested compounds scored in any of these assays.
# FUS yeast rescue – rescues growth of FUS-expressing yeast; S. cerevisiae FUS-expressing, growth rescue, OD600, 24 h; Potency, µM (series often up to 76.6 µM), usual class: activators; hit rate 0.24% among 390,000; AID 1347120;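 note: plate controls were DMSO vehicle for no effect and reference control for full effect; nearly all actives have a fitted effect of over 55% in size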
#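 Read-out: OD at 600 nm after 24hr at 30C, reporting rescue of FUS-induced yeast toxicity. Cells at OD 0.005 in galactose (2%) minimal medium; compounds tested in a dilution series; CP55940 titration from 92uM final as control.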
# Mito fusion act – inhibitors of mitochondrial division or activators of mitochondrial fusion | S. cerevisiae fusion-defective mutant growth rescue, CellTiterGlo 48 h | Potency, µM (series often up to 46.1 µM), for the others: at the highest dose growth rescue (activation), hits mostly activators | hit rate 0.23% among 320,000; note: % of control where 0% means no effect; nearly all actives have a fitted effect of over 45% in size
#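 Yeast fusion mutant, YPEG (non-fermentable carbon), compound, 48 h at 37C non-permissive; CellTiterGlo added, 10 min RT, luminescence read. Rescued growth = division inhibition.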
# Abeta rescue – A-beta toxicity reversal in yeast. hit rate 0.063% among 410,000. Potency, µM (top dose mostly 46.1 µM), hits mostly activators. yeast expressing A-beta42, growth rescue, OD600, 48 h; response scale: 0% DMSO, 100% iron-clioquinol control; note: nearly all actives have a fitted effect of over 55% in size
#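 Yeast A-beta toxicity model in growth medium with pinned compounds, 48 h at 30 C; growth read as absorbance at 600 nm. Normalized to FeCl3/clioquinol equimolar mix (positive) and DMSO (negative).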
# aSyn yeast inh – inhibitors of alpha-synuclein toxicity in yeast; Yeast expressing alpha-synuclein, growth rescue, BacTiter-Glo, 24 h; Potency, µM (doses to about 46.1 µM), for inactives: top-dose growth rescue (activation), hits mostly activators; hit rate 0.14% among 370,000; AID 652106; note: % of control where 0% means no effect; nearly all actives have a fitted effect of over 65% in size
#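 Galactose-induced alpha-syn yeast (OD600=0.02, raffinose-pregrown) + pinned cpd, 24 hr, 30 deg C; growth by BacTiter-Glo luminescence. Growth restoration scores as activation.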
# TDP43 rescue – TDP-43 toxicity inhibition in yeast | Potency, µM (series often up to 46.1 µM), without a hit: top-dose growth rescue (activation), usual class: activators | TDP-43 expressing yeast growth rescue, BacTiter-Glo, 24 h | hit rate 1.8% among 410,000; note: % of control where 0% means no effect; nearly all actives have a fitted effect of over 50% in size
#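 Readout is BacTiter-Glo luminescence of cell growth, so inhibitors register as activators. TDP-43-expressing yeast at OD600=0.02 in galactose medium, after raffinose pregrowth to mid-log, were incubated with compound for 24 hr at 30 deg C.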
# A-T KAP1 phos – candidate therapy for ataxia-telangiectasia. F2112 A-T fibroblasts, KAP-1 phosphorylation AlphaLISA; neocarzinostatin DNA damage 30 min before lysis. Potency, µM (top dose mostly 57.5 µM), for the others: at the highest dose activation, most hits filed as activators. hit rate 0.19% among 320,000; note: % of control where 0% means no effect; nearly all actives have a fitted effect of over 45% in size
#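 hTERT-immortalized A-T patient fibroblasts (F2112), 500 cells/well in OPTI-MEM, 1% FBS, got compounds for 60 min, then NCS for 30 min at 37C. Lysates were then assayed for phospho-KAP-1 by AlphaLISA (anti-pKAP1 donor, anti-KAP1 acceptor beads), 6 hr at 25C.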
# Active calls of the source: *; i = inactive; ? = inconclusive; . = no result given; [ ] = remark or other dose. Calls come from the whole dose curve; as a rule, active = well fitted curve in the direction sought with a large enough effect; inconclusive = small, poorly fitted or top-dose-only effect, or another doubt; inactive = no such curve, though single readings can be large; an effect the other way counts as inactive or inconclusive. Potency is the fitted concentration of half-maximal effect.
SMILES,FUS yeast rescue,Mito fusion act,Abeta rescue,aSyn yeast inh,TDP43 rescue,A-T KAP1 phos
Cc1nnc(SCc2c(Cl)cccc2Cl)s1,i,-2%,i,9%,16µM*,6%
Cc1nc2ccccn2c1C(=O)/C=C/c1cccc([N+](=O)[O-])c1,i,2%,i,-5%,2.5µM*,5%
O=C(c1ccc2nc(N3CCOCC3)sc2c1)N1CCC(Cc2ccccc2)CC1,?,10%,i,5%,25µM*,-11%
Nn1cnc2c(c1=O)C1(CCCCC1)Cc1ccccc1-2,.,-10%,i,0%,10µM*,5%
COc1ccc(NC(=O)N2CCC(c3nc4ccc(Cl)cc4[nH]3)CC2)cc1OC,i,.,.,.,.,.
O=C(c1ccccc1)N1c2ncnn2C2(CCCCC2)[C@@H]2CCCC[C@@H]21,i,.,i,.,35µM*,.
CN(C)/[N+]([O-])=N/Oc1ccc([N+](=O)[O-])cc1C(F)(F)F,.,.,.,-15%,.,.
Cc1ccccc1-n1c(C)cc(/C=N/NC(=O)c2ccncc2)c1C,i,-1%,i,0%,5%,-8%
C[n+]1ccc(/C=C/c2ccc([N+](C)(C)C)cc2)c2ccccc21,.,.,.,-65%,.,.
CC(Oc1ccccc1)C(=O)Nc1ccc(C(=O)OCc2cc(=O)n3ccsc3n2)cc1 (stereo not drawn),?,.,i,.,20µM*,.
Cc1oc2c(c1C(=O)Nc1ccc(C(=O)O)cc1)CCCC2,i,2%,i,17%,13µM*,-7%
Clc1ccccc1Nc1nc(-c2ccncc2)nc2ccccc12,i,12%,i,1%,35µM*,-1%
CC(C)OCCCNc1sc(S(=O)(=O)c2ccccc2)nc1S(=O)(=O)c1ccc(Cl)cc1,32µM*,.,i,.,12%,.
Cc1nc(SCc2cccc(Oc3ccccc3)c2)n[nH]1,i,0%,i,-32%,28µM*,-4%
COc1ccc(N(C(=O)c2ccncc2)S(=O)(=O)c2ccc(Cl)cc2)cc1,i,-9%,i,10µM*,0.89µM*,23%
CC(C)C(=O)Nc1nnc(SCc2cc(=O)n3ccccc3n2)s1,i,.,i,.,13%,.
Cc1cc(Cl)ccc1-n1c(CCC(=O)O)ccc1-c1cccs1,?,.,i,.,22µM*,.
Brc1ccc(OCc2nnnn2-c2ccccc2)cc1,i,9%,i,-9%,22µM*,7%
O=C(c1ccc2c(c1)OCCO2)N(Cc1cccnc1)c1nc2c(Cl)cccc2s1,i,.,i,.,22µM*,.
Cc1ccc(N/C=C(\C2OC(=O)c3ccccc32)[N+](=O)[O-])c(C)c1 (stereo not drawn),i,9%,i,8%,-12%,1%
CC(NC(=O)CCCCCCN1C(=O)c2ccccc2C1=O)c1ccc2c(c1)CCCC2 (stereo not drawn),.,16%,i,-16%,35µM*,3%
Cc1ccc2c(=O)cc(C(=O)Nc3sc4c(c3C(=O)NCc3ccco3)CCCC4)oc2c1C,i,.,i,.,11%,.
COC(=O)c1sccc1S(=O)(=O)N(CC(=O)Nc1cccc(C)c1C)c1ccc(C)c(C)c1,?,.,i,.,7%,.
CC(=O)NNC(=O)CN1C(=O)/C(=C/c2ccccc2)SC1=S,i,.,i,5%,-5%,3.2µM*
COc1ccc(OCC(O)CN2CCN(c3ccccc3)CC2)cc1 (stereo not drawn),i,1%,i,-5%,-17%,-1%[11.5 µM]
SMILES,FUS yeast rescue,Mito fusion act,Abeta rescue,aSyn yeast inh,TDP43 rescue,A-T KAP1 phos
COc1cccc(N2CCN(CC(=O)NCc3ccc(Cl)cc3)CC2)c1,i,.,.,.,.,.
Cc1ccccc1Cn1cnc2ccccc2c1=O,i,4%,i,5%,?,6%
COc1cc(OC)cc(C(=O)Nc2ccc(Nc3ccccc3)cc2)c1,25µM*,-2%,i,9%,-18%,0%
O=Cc1ccc(N2Cc3ccccc3C2)cc1,i,-2%,i,2%,3.2µM*,0%
Cc1ccc(S(=O)(=O)/N=C2\SC(CC(=O)Nc3ccc(F)cc3)C(=O)N2c2ccccc2)cc1 (stereo not drawn),.,-4%,i,-8%,1%,10%
Cc1ccc(Cl)cc1N1CCN(C(=O)c2cnn(C)c2C2CCN(C(=O)OC(C)(C)C)CC2)CC1,?,.,i,.,22µM*,.
N#Cc1ccc(C(C(=O)NCc2ccccc2)n2c(=O)c(-c3cc4ccccc4[nH]3)nc3ccccc32)cc1 (stereo not drawn),?,.,i,6%,?,.
O=C(CCl)Nc1ccccc1Sc1ccc(Cl)cc1,i,2%,i,.,11µM*,2%
Cc1cc(C)n(-c2ncccc2[N+](=O)[O-])n1,i,4%,i,6%,7%,0%
CCOC(=O)c1[nH]c2c(c1Cc1ccccc1OC)C(=O)CC(c1ccc(OC)cc1)C2 (stereo not drawn),i,.,i,.,18%,.
COc1cccc(NC(=O)NC2CCCCN(Cc3ccc(C)cc3)C2=O)c1 (stereo not drawn),i,.,.,.,.,.
COc1ccc2sc(N(Cc3cccnc3)C(=O)COc3ccccc3)nc2c1,i,.,i,.,11%,.
CC(=O)c1ccc(N2CCC(c3cc(-c4ccc(Cl)cc4)n[nH]3)CC2)c([N+](=O)[O-])c1,i,-1%,i,4%,16µM*,-7%
CCCn1c(NC(=O)c2ccccc2Br)nc2ccccc21,i,-4%,i,10%,16µM*,-3%
O=C1OC(Sc2ccccc2)(c2ccccc2)c2ccccc21 (stereo not drawn),i,.,i,14%,11µM*,.
Clc1ncnc2c1oc1ccccc12,i,-6%,i,-4%,18%,-1%
O=C(Oc1ccc2ccc(O)cc2c1)c1ccccc1Cl,i,-1%,i,-12%,14µM*,4%
O=C(Nc1nc2ccc(Cl)cc2s1)C1CC1,i,.,i,-11%,26%,.
CCCCC(=O)Nc1ncc([N+](=O)[O-])s1,i,3%,i,0%,16µM*,0%
CN(C(=O)Nc1ccc(Cl)c(Cl)c1)c1ccccc1C(=O)O,i,18µM*,i,-31%,?,-1%
COc1ccccc1NC(=O)c1ccc(-c2ccc(Br)cc2)o1,i,1%,i,-3%,19%,9%

# High-throughput results: PubChem, National Center for Advancing Translational Sciences (NCATS)
